The target in one test is ZNF721 DBD1 (Homo sapiens, UniProt Q8TF20-2 29-461). The test is described as follows: HT-SELEX; 20 mM HEPES pH 7, 140 mM KCl, 5 mM NaCl, 1 mM K2HPO4, 2 mM MgSO4, 100 uM EGTA, ZnSO4, 0.1% Tween20; room temperature, 1 h; high values mean tight binding. The note with it: protein: ivt; tags: eGFP (N-terminal); dsDNA, one strand shown. In short, it runs like this: (§1)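 Tagged transcription factor, expressed in HEK293 lysate or cell-free extract as a full-length protein or DNA-binding-domain fragment, was held on beads. It bound a randomized 40-base DNA library during 1 h at room temperature in low-stringency HEPES/KCl buffer with Tween20. Eluted DNA went through successive PCR cycles and Illumina sequencing of ~3 million 60 bp reads per sample. A higher relative k-mer count in the selected reads denotes tighter binding.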
ZNF721 DBD1, sequence (Q8TF20 17-449): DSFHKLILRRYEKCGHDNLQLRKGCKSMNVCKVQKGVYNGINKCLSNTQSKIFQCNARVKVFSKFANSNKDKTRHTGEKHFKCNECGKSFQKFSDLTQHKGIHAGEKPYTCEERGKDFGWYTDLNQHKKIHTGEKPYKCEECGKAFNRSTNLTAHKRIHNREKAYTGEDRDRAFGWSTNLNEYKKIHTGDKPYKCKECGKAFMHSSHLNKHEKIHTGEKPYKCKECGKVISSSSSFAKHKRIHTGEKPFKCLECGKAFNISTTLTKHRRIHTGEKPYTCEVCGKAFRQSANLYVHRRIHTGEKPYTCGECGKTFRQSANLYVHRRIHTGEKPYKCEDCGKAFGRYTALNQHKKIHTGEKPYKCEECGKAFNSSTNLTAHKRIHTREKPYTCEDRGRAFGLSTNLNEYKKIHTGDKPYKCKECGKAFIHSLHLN
ZNF721 DBD2, sequence (Q8TF20 383-911): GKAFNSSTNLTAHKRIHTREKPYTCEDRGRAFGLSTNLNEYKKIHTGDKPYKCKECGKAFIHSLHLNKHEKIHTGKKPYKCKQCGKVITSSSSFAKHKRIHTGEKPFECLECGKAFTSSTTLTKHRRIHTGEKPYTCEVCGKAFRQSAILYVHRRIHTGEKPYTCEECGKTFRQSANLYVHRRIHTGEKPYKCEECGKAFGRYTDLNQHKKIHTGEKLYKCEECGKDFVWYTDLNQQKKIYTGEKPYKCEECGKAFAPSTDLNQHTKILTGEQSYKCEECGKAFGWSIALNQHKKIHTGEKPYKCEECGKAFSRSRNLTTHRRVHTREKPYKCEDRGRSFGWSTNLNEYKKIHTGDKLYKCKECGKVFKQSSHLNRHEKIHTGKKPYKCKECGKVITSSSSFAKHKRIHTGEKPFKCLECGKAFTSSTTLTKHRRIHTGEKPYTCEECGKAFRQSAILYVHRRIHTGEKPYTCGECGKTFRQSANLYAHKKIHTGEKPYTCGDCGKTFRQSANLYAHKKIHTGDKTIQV
CCCCCCGCAC: the binding signal is 0.00372 relative 10-mer count.

GCCCCACCGC displayed a binding signal of 0.00271 relative 10-mer count.

Sequence GCCCCCCTCC returned a binding signal of 0.00527 relative 10-mer count.

Sequence CCGCCCACCA had a binding signal of 0.00477 relative 10-mer count.

Consider CCACCTCCCC, for which the binding signal turned out to be 0.0134 relative 10-mer count.

Consider CCCAAAAAAA, for which the binding signal came to 0.0067 relative 10-mer count.

CAGCATACCC: the binding signal was found to be 0.00271 relative 10-mer count.

AGGGGGGCGG came in with a binding signal of 0.00417 relative 10-mer count.

CCCTCCCTCC displayed a binding signal of 0.0107 relative 10-mer count.

As for AAAAAAAAAA, the binding signal was 0.0189 relative 10-mer count.

CGCCCCCCAC gave a binding signal of 0.00679 relative 10-mer count.

CCCCTCGCCC displayed a binding signal of 0.00665 relative 10-mer count.

The sequence AAAAAAAAGA gave a binding signal of 0.00757 relative 10-mer count.

Regarding CCCACCATCC, the binding signal came out at 0.00647 relative 10-mer count.

In the case of AGGGGTGGGG, the binding signal was 0.00968 relative 10-mer count.

The sequence CGAAAAAAGC displayed a binding signal of 0.0584 relative 10-mer count.

Take ATAGCTTCAT: the binding signal was found to be 0.158 relative 10-mer count.

The sequence CTCCCCCCCA registered a binding signal of 0.005 relative 10-mer count.

Regarding CCCTCTCCCC, the binding signal amounted to 0.00564 relative 10-mer count.

Consider ACCTCCCACC, for which the binding signal was found to be 0.00578 relative 10-mer count.

For GCCCCCTCCC, the binding signal is 0.00633 relative 10-mer count.

Regarding CTCCCCCCTC, the binding signal was 0.00605 relative 10-mer count.

As to CCCTCCCCCG, the binding signal came out at 0.00555 relative 10-mer count.

CCCCTCTCCC displayed a binding signal of 0.00454 relative 10-mer count.

As to CCACCCACAC, the binding signal was 0.00734 relative 10-mer count.

Sequence CGCCCCGCCC came in with a binding signal of 0.00555 relative 10-mer count.

Sequence ACCCCCCTCC gave a binding signal of 0.00624 relative 10-mer count.

For the sequence GTGGGTGGGA, the binding signal turned out to be 0.00729 relative 10-mer count.

As for CCCCCCCGAC, the binding signal stood at 0.00408 relative 10-mer count.

In turn, AGCTTTTTTC returned a binding signal of 0.217 relative 10-mer count.

In turn, GCCCCCCCCA registered a binding signal of 0.00261 relative 10-mer count.

For the sequence ACCACCCGCC, the binding signal is 0.00445 relative 10-mer count.

Turning to CCCCCCGTCC, the binding signal was 0.00491 relative 10-mer count.

As for GCCCCCCCAC, the binding signal was 0.0055 relative 10-mer count.

The sequence CCCCCTCCCG registered a binding signal of 0.00573 relative 10-mer count.

AGTGTTTCCA registered a binding signal of 0.0113 relative 10-mer count.

CCCGCCTCCC: the binding signal came to 0.00954 relative 10-mer count.

Sequence GGGTGGGTGA displayed a binding signal of 0.00505 relative 10-mer count.

Consider CCCCACCCAC, for which the binding signal was 0.0124 relative 10-mer count.

In the case of AAAGCAGCGT, the binding signal was determined as 0.00115 relative 10-mer count.

A further test concerns the target ZNF721 DBD2 (Homo sapiens, UniProt Q8TF20-2 395-923). Described as above. The note with it: protein: ivt; tags: eGFP (N-terminal); dsDNA, one strand shown. In short, it runs like this:
as §1
Turning to CCCCCCGCAC, the binding signal was determined as 0.00348 relative 10-mer count.

In turn, GCCCCACCGC registered a binding signal of 0.00407 relative 10-mer count.

On to GCCCCCCTCC, for which the binding signal came to 0.00264 relative 10-mer count.

For the sequence CCGCCCACCA, the binding signal turned out to be 0.00156 relative 10-mer count.

In the case of CCACCTCCCC, the binding signal was found to be 0.00336 relative 10-mer count.

In the case of CCCAAAAAAA, the binding signal turned out to be 0.0681 relative 10-mer count.

CAGCATACCC: the binding signal was determined as 0.909 relative 10-mer count.

In turn, AGGGGGGCGG came in with a binding signal of 0.0012 relative 10-mer count.

Sequence CCCTCCCTCC returned a binding signal of 0.0211 relative 10-mer count.

For the sequence AAAAAAAAAA, the binding signal was 0.0538 relative 10-mer count.

With CGCCCCCCAC, the binding signal worked out at 0.00407 relative 10-mer count.

Regarding CCCCTCGCCC, the binding signal was found to be 0.00372 relative 10-mer count.

Sequence AAAAAAAAGA returned a binding signal of 0.0612 relative 10-mer count.

As for CCCACCATCC, the binding signal amounted to 0.00527 relative 10-mer count.

In turn, AGGGGTGGGG yielded a binding signal of 0.00372 relative 10-mer count.

For CGAAAAAAGC, the binding signal was 0.0645 relative 10-mer count.

As to ATAGCTTCAT, the binding signal amounted to 0.00288 relative 10-mer count.

On to CTCCCCCCCA, for which the binding signal worked out at 0.00587 relative 10-mer count.

Sequence CCCTCTCCCC registered a binding signal of 0.00228 relative 10-mer count.

In turn, ACCTCCCACC yielded a binding signal of 0.00348 relative 10-mer count.

Regarding GCCCCCTCCC, the binding signal was determined as 0.00384 relative 10-mer count.

The sequence CTCCCCCCTC displayed a binding signal of 0.00336 relative 10-mer count.

CCCTCCCCCG came in with a binding signal of 0.00467 relative 10-mer count.

Sequence CCCCTCTCCC gave a binding signal of 0.00204 relative 10-mer count.

For the sequence CCACCCACAC, the binding signal turned out to be 0.00635 relative 10-mer count.

CGCCCCGCCC showed a binding signal of 0.00132 relative 10-mer count.

Take ACCCCCCTCC: the binding signal was 0.00336 relative 10-mer count.

On to GTGGGTGGGA, for which the binding signal turned out to be 0.00563 relative 10-mer count.

Sequence CCCCCCCGAC returned a binding signal of 0.00288 relative 10-mer count.

As for AGCTTTTTTC, the binding signal was found to be 0.00467 relative 10-mer count.

GCCCCCCCCA: the binding signal turned out to be 0.00348 relative 10-mer count.

With ACCACCCGCC, the binding signal stood at 0.00312 relative 10-mer count.

On to CCCCCCGTCC, for which the binding signal came to 0.00288 relative 10-mer count.

The sequence GCCCCCCCAC came in with a binding signal of 0.00803 relative 10-mer count.

For the sequence CCCCCTCCCG, the binding signal is 0.00336 relative 10-mer count.

In turn, AGTGTTTCCA registered a binding signal of 0.284 relative 10-mer count.

CCCGCCTCCC: the binding signal was 0.00156 relative 10-mer count.

Turning to GGGTGGGTGA, the binding signal was 0.0012 relative 10-mer count.

Consider CCCCACCCAC, for which the binding signal stood at 0.00587 relative 10-mer count.

On to AAAGCAGCGT, for which the binding signal is 0.512 relative 10-mer count.

Values taken from PMC13541613, “GHT-SELEX demonstrates unexpectedly high intrinsic sequence specificity and complex DNA binding of many human transcription factors”.
